This experiment addresses Nuclear ferritin-H (K562 nuclear extract, crude or heat/proteinase K enriched) (Homo sapiens, UniProt P02794 P02794:2-183). Description: competition; 20-fold greater competitor concentration than wt needed for 50% inhibition; 1000-fold vs 50-fold excess. To be noted: protein: extract; dsDNA, one strand shown. The method, then: Gel mobility shift assays. Gel retardation assays (i.e., gel shifts) were used to determine DNA binding of the extract proteins to the Rsa I (95 bp) fragment and synthetic oligonucleotides (Berg et al., (1989) Nucleic Acids Res 17, 8833-52; Fried & Crothers (1981) Nucleic Acids Res 9, 6505-25). Each reaction contained 0.5-2 ng of DNA, 1.0-5.0 ug of extract protein, 1.0-5.0 ug of poly dI:poly dC, 100 mM KCl, and binding buffer (Berg et al., (1989) Nucleic Acids Res 17, 8833-52). Unlabeled competitor oligonucleotides ranged from 15- to 2000-fold molar excess and were included in the reaction mixture with the probe before adding protein. Gels used for retardation assays were 4%, 5%, or 6% acrylamide and the running buffer was low ionic strength TAE (Berg et al., (1989) Nucleic Acids Res 17, 8833-52).
Definition of the binding site with competition gel shifts. To further localize the binding of ferritin, the 37 bp oligonucleotide was mutated in different places, replacing six nucleotides at a time with all A's, all C's, or all G's, with complementary nucleotide replacements in the opposing strand (FIG. 4A). A competition gel shift assay was done with the partially purified protein from heated K562 nuclear extract, in which each of the unlabeled mutant oligos as well as the native sequence was competed against the 32-P-labeled native sequence for binding.
For the sequence AACTCCTAAGCAAAAAACAGAAGAGCCAAGGACAGGT, the binding signal is 20 fold.

Source of the values: patent US20090232783, “Method for Regulating Production of Hemoglobin Beta Chains” (published 2009).
